In PubChem BioAssay AID1776 (NMMLSC, 2009) one finds fluorescence (KMESF) data, which are given here for 100 molecules.

Screen size: about 190,000 compounds; about 490 (0.26%) were called active. The list comes from a sample in which actives are over-represented; it also holds similar structures and randomly drawn compounds. Values without a mark were called inactive. No stated cut-off is given here; in the data, active means fluorescence above about 89; inactive means the rest.

This test is described as follows: compound fluorescence on glutathione beads, profiling panel, artefact control, biophysical, 488/530 nm, flow cytometry (AID 1776).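 Further: glutathione beads carrying GST-tagged Bcl family fusion proteins plus one bare bead set; values are compound well signal with DMSO vehicle wells as background.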 To be noted: GSH beads flow cytometry, compound fluorescence 488/530 nm; at 10 µM; active compounds read high. Background: In flow cytometry, cells or beads pass a laser one at a time.
As for `COC(=O)c1ccc(-c2noc(CN(Cc3ccccn3)CC3CCCO3)n2)cc1` (stereo not given), the fluorescence (KMESF) was 18.

For `COC(=O)CC1=NN(c2nc(C)cc(C)n2)C(=O)C1`, the fluorescence (KMESF) was 14.

Consider `Cc1cc(C)cc(C(=O)NC2C(=O)N3C(C(=O)O)=C(CSc4nnc(C)s4)CSC23)c1` (stereo not given), for which the fluorescence (KMESF) is 12.

Consider `CC1(C)CC(=O)NC=C(c2ccccc2)C1`, for which the fluorescence (KMESF) is 272 (active).

On to `Cc1cccc2c(=O)n3c(nc12)CCCCC3`, for which the fluorescence (KMESF) was 267 (active).

As for `CCOC(=O)CNC(=O)CSc1nnnn1-c1cc(C)ccc1C`, the fluorescence (KMESF) was 33.

Take `CCOC(=O)CSc1nccc(N(C)C)c1C#N`: the fluorescence (KMESF) was 281 (active).

As for `Cc1nccc(-c2ccc(-n3c(C)ccc3C)cc2)n1`, the fluorescence (KMESF) is 9.

Regarding `CCc1ccc(CN2C(=O)c3ccccc3C2C(=O)NCC2CCCO2)cc1` (stereo not given), the fluorescence (KMESF) is 14.

`COc1ccc(C)cc1S(=O)(=O)N(CC(=O)Nc1cccc([N+](=O)[O-])c1)c1ccc(C)cc1`: the fluorescence (KMESF) was 11.

For `O=C(CC1Nc2ccccc2NC1=O)Nc1ccccc1NC(=O)CC1Nc2ccccc2NC1=O` (stereo not given), the fluorescence (KMESF) is 13.

With `CC(C)C1C2=C(CC(C)(C)CC2=O)ON1c1ccccc1` (stereo not given), the fluorescence (KMESF) is 52.

Consider `O=C(Nc1ccccc1F)c1ccccc1-c1ccccc1`, for which the fluorescence (KMESF) was 15.

Regarding `CC(C)N1CCC(=NNc2ccc([N+](=O)[O-])cc2S(=O)(=O)N2CCOCC2)CC1`, the fluorescence (KMESF) was 18.

In the case of `CCOc1ccc(NC(=O)NNC(=O)c2ccc(Cl)cc2Cl)cc1`, the fluorescence (KMESF) is 21.

Turning to `CC1CN(C(=S)SCC(=O)c2ccccc2)CC(C)O1` (stereo not given), the fluorescence (KMESF) is 18.

For `O=C(O)Cc1ccc(-c2ccccc2)cc1`, the fluorescence (KMESF) was 21.

`COc1ccc(C(=O)NNc2cc(C)nc(NNC(=O)c3ccc(OC)cc3)n2)cc1`: the fluorescence (KMESF) was 11.

`COc1cccc(OC)c1C(=O)NC(=S)NCc1ccco1`: the fluorescence (KMESF) is 10.

Turning to `O=C1/C(=C\c2ccsc2)NC(=S)N1c1ccccc1`, the fluorescence (KMESF) is 11.

On to `O=c1c([N+](=O)[O-])cccn1Cc1ccc(F)cc1Cl`, for which the fluorescence (KMESF) is 14.

On to `O=C(Cc1ccc(-c2ccccc2)cc1)NC(c1ccccc1)c1ccccc1`, for which the fluorescence (KMESF) is 10.

Consider `O=S(=O)(Nc1cc(S(=O)(=O)N2CCOCC2)ccc1N1CCCC1)c1cccs1`, for which the fluorescence (KMESF) is 19.

Turning to `C/C(=N\NC(=O)NC1CCCCC1)c1ccc(OC(F)F)cc1OC(F)F`, the fluorescence (KMESF) was 14.

Consider `CCOc1cc(/C=N/NC(=O)OC)ccc1OCCSc1ccc(Cl)cc1`, for which the fluorescence (KMESF) is 13.

With `CC(C)CC(=O)NC(=S)Nc1ccc(F)cc1F`, the fluorescence (KMESF) is 10.

Regarding `Cc1ccc(-n2cc3ccc([N+](=O)[O-])cc3n2)cc1`, the fluorescence (KMESF) is 104 (active).

For the molecule `Cc1ncc(CC(=O)n2cc(C(=O)c3cc(Cl)ccc3O)cn2)s1`, the fluorescence (KMESF) was 256 (active).

Turning to `CCN(CC)Cc1nc2sc(C)c(C)c2c(=O)[nH]1`, the fluorescence (KMESF) is 11.

Take `O=C(/C=C\c1ccc2c(c1)OCO2)NC1(C(=O)Nc2ccc3c(c2)OCCO3)CCCCC1`: the fluorescence (KMESF) was 7.

Take `O=C(N/N=C/c1ccccn1)C12CC3CC(CC(C3)C1)C2`: the fluorescence (KMESF) was 10.

Take `Cc1cccc(-n2cc(CN3CCN(C(=O)c4ncn[nH]4)CC3)c(-c3cccc(F)c3)n2)c1`: the fluorescence (KMESF) is 12.

Consider `CCCCC(NS(=O)(=O)c1ccc(C)cc1)C(=O)Oc1ccc2c3c(c(=O)oc2c1)CCC3` (stereo not given), for which the fluorescence (KMESF) was 11.

As to `COc1ccc(NC(=O)Cn2c(=O)n(Cc3ccco3)c(=O)c3ccccc32)cc1`, the fluorescence (KMESF) is 17.

`CN(C)c1ccnc2sc(C(=O)c3ccccc3)c(N)c12`: the fluorescence (KMESF) is 7.

`O=C(c1ccc(OC2CCN(C(=O)c3cccnc3)CC2)cc1)N1CCCCCC1`: the fluorescence (KMESF) is 11.

As to `O=C(COc1ccc(NC(=O)c2ccccc2[N+](=O)[O-])cc1)c1ccc(F)cc1`, the fluorescence (KMESF) was 23.

`COC(=O)C1=C(C)N(C)C(C)=C(C(=O)OC)C1c1cccc(Br)c1`: the fluorescence (KMESF) is 266 (active).

Consider `Cc1cc(=O)[nH]c(SCc2cc(Cl)ccc2OC(F)F)n1`, for which the fluorescence (KMESF) is 270 (active).

For `COCCNC(=O)C(c1ccc(C)o1)N(Cc1ccccc1)C(=O)Cn1nnc2ccccc21` (stereo not given), the fluorescence (KMESF) is 21.

For `CCCCN1C(=S)NC[C@@H]1C(C)CC` (stereo not given in full), the fluorescence (KMESF) is 20.

In the case of `CC(C)(C)NC(=O)CN1CCC(NC(=O)C23CC4CC(CC(C4)C2)C3)CC1`, the fluorescence (KMESF) was 20.

Turning to `CCCc1c(C)nc2c(Br)cccc2c1Cl`, the fluorescence (KMESF) was 17.

For the molecule `CC[C@H]1OC(=O)[C@H](C)[C@@H](O[C@H]2C[C@@](C)(OC)[C@@H](O)[C@H](C)O2)[C@H](C)[C@@H](O[C@@H]2O[C@H](C)C[C@H](N(C)C)[C@H]2O)[C@](C)(O)C[C@@H](C)[C@@H]2N[C@@H](COCCOC)O[C@H]([C@H]2C)[C@]1(C)O`, the fluorescence (KMESF) was 22.

As to `CCCOCC(O)CC(CC)C(=O)NNC(=S)Nc1ccccc1` (stereo not given), the fluorescence (KMESF) was 13.

For the molecule `OCCC1CN(Cc2ccccc2-c2ccco2)CCN1Cc1ccsc1` (stereo not given), the fluorescence (KMESF) was 17.

As for `Cc1ccccc1CC1(CO)CCCN(Cc2ccc3c(c2)OCCO3)C1` (stereo not given), the fluorescence (KMESF) was 18.

`COc1cc(NC(=O)c2ccccc2NS(=O)(=O)c2ccc(Cl)s2)cc(OC)c1`: the fluorescence (KMESF) is 9.

For the molecule `COc1cc(OC)c(C(=O)N2CCCC2)cc1OC`, the fluorescence (KMESF) was 10.

As to `COc1ccc(CCNC(=O)CCn2c(=O)c3ccccc3n(CC(=O)NCC3CCCO3)c2=O)cc1OC` (stereo not given), the fluorescence (KMESF) is 70.

In the case of `Cc1ccc(Cl)cc1NC(=O)COC(=O)C1CCCCC1`, the fluorescence (KMESF) was 249 (active).

With `CCOC(=O)Cc1csc(NC(=O)C(C)(C)C)n1`, the fluorescence (KMESF) was 28.

With `CCOC(=O)Cc1csc(NC(NC(=O)OCC)(C(F)(F)F)C(F)(F)F)n1`, the fluorescence (KMESF) is 269 (active).

For `O=C(NCc1cccnc1)c1nc(-c2cccs2)no1`, the fluorescence (KMESF) is 15.

Consider `Cc1scc(C(=O)NNC(=S)NCC(C)C)c1C`, for which the fluorescence (KMESF) is 5.

Regarding `CCOC(=O)CSc1ccccn1`, the fluorescence (KMESF) is 16.

For `O=C(/C=C/c1cn(-c2ccccc2)nc1-c1ccc2c(c1)OCCO2)NCCCN1CCOCC1`, the fluorescence (KMESF) was 15.

In the case of `S=c1[nH]ccn1-c1ccc(Cl)cc1`, the fluorescence (KMESF) is 11.

As to `O=C(CSc1nnnn1-c1ccc(O)cc1)N1N=C(c2ccc3ccccc3c2)CC1c1ccccc1` (stereo not given), the fluorescence (KMESF) was 16.

Turning to `CC(Oc1ccccc1)C(=O)NN1Cc2ccccc2C1=N` (stereo not given), the fluorescence (KMESF) was 9.

Regarding `Cc1cc([N+](=O)[O-])ccc1NC(=O)C1CCCO1` (stereo not given), the fluorescence (KMESF) was 8.

As for `COc1cccc(OC)c1C(=O)OCC(=O)/C(C#N)=C(\C)N`, the fluorescence (KMESF) is 11.

As for `Cc1ccc(-c2cc(C(=O)N/N=C/C=C/c3ccccc3)n[nH]2)o1`, the fluorescence (KMESF) was 7.

`CCCCN(C)CCNC(=O)CSCc1ccc(C)cc1`: the fluorescence (KMESF) is 25.

For `CCOC(=O)Cc1csc(NC(=O)Nc2ccccc2)n1`, the fluorescence (KMESF) is 13.

Regarding `O=C(Nc1cc(Cl)cc(Cl)c1)C(NCCCO)c1ccccc1` (stereo not given), the fluorescence (KMESF) is 18.

Consider `CCN(Cc1ccccc1)C(=O)CN1C(=S)NC(C)(C)CC1C` (stereo not given), for which the fluorescence (KMESF) is 20.

For `COC(=O)C1=C(C)N(C)C(=S)NC1c1ccccc1` (stereo not given), the fluorescence (KMESF) was 13.

`Brc1ccc(CSc2ccc(-c3ccco3)nn2)cc1`: the fluorescence (KMESF) was 11.

With `Cc1cccc(C(=O)OCC(=O)Nc2sc3c(c2C#N)CCC3)c1`, the fluorescence (KMESF) was 5.

On to `NC(=O)c1ccc(N2CCOCC2)nc1`, for which the fluorescence (KMESF) was 10.

Regarding `O=C(CC12CC3CC(CC(C3)C1)C2)NCc1ccco1`, the fluorescence (KMESF) is 15.

For the molecule `CCCCN1C(=O)/C(=C(/C#N)C(N)=O)c2ccccc21`, the fluorescence (KMESF) was 16.

Consider `CSCC(=O)N1CCCC(C(=O)c2cc(F)ccc2F)C1` (stereo not given), for which the fluorescence (KMESF) was 11.

With `CCN1C(=O)/C(=c2\s/c(=C3\Sc4ccccc4N3C)c(=O)n2C)N(C)C1=S`, the fluorescence (KMESF) is 15.

As to `CC(=O)Cc1nsc(NC(=O)c2ccc(Cl)cc2Cl)n1`, the fluorescence (KMESF) was 10.

On to `O=C(COC(=O)CCCSc1nc2ccccc2[nH]1)Nc1ccc(Oc2ccccc2)cc1`, for which the fluorescence (KMESF) is 11.

Regarding `O=C(NCCCN1CCOCC1)c1ccc(N2CCCC2)c([N+](=O)[O-])c1`, the fluorescence (KMESF) is 15.

As for `Cc1cc(NS(=O)(=O)c2ccc(NC(=S)NC(=O)c3ccc(F)cc3Cl)cc2)no1`, the fluorescence (KMESF) is 12.

On to `Cc1ccc(-c2cn3cc([N+](=O)[O-])ccc3n2)cc1`, for which the fluorescence (KMESF) was 13.

As for `COc1ccc(COC(=O)N/N=C(\C)CC(=O)Nc2ccc(Cl)cc2)cc1`, the fluorescence (KMESF) was 5.

Regarding `CN(C)CC(C)(C)CNC(=O)c1cc(Br)cc(Br)c1O`, the fluorescence (KMESF) is 12.

Turning to `CC1(C)CC(=O)C(N=Nc2ccc(S(=O)(=O)N3CCCCCC3)cc2)=C(O)C1`, the fluorescence (KMESF) is 11.

Regarding `Cc1ccc(C(=O)NC(C)c2ccccc2)cc1Br` (stereo not given), the fluorescence (KMESF) was 15.

In the case of `Cc1ccc(C)c(-n2ccnc2SCC(N)=O)c1`, the fluorescence (KMESF) was 20.

Consider `CCOC(=O)C1=C(C)NC(SC)=NC1c1ccccc1` (stereo not given), for which the fluorescence (KMESF) was 34.

In the case of `CCOC(=O)C1=C(C)NC(=O)NC1c1ccccc1` (stereo not given), the fluorescence (KMESF) was 17.

Turning to `Cc1ccc(S(=O)(=O)NCCC(c2ccccc2)c2ccccc2)cc1C(=O)O`, the fluorescence (KMESF) is 12.

Turning to `CCS(=O)(=O)c1ccc(C(=O)NC)c(Cl)c1Cl`, the fluorescence (KMESF) was 12.

Turning to `CCc1cccc(CC)c1NC(=O)COc1ccccc1C(=O)c1cc(C#N)c(=O)n(C2CCCCC2)c1`, the fluorescence (KMESF) was 18.

As for `CCCCN(C(=O)/C=C/c1ccco1)c1c(N)n(CC(C)C)c(=O)[nH]c1=O`, the fluorescence (KMESF) is 9.

As to `O=C(Cc1c(F)cccc1Cl)Nc1ncc([N+](=O)[O-])s1`, the fluorescence (KMESF) was 18.

On to `CCOC(=O)C1CCN(c2ccc(C(=O)O)cc2[N+](=O)[O-])CC1`, for which the fluorescence (KMESF) was 14.

Regarding `CCOC(=O)CSc1nc2c(sc(=S)n2CCc2ccccc2)c(=O)n1Cc1ccco1`, the fluorescence (KMESF) was 11.

`CCOC(=O)CNc1nc(Cl)nc(Nc2ccccc2)n1`: the fluorescence (KMESF) is 10.

In the case of `COc1cc([N+](=O)[O-])ccc1NC(=O)CN1CCCC1`, the fluorescence (KMESF) was 10.

Consider `CCc1ccc2ncc(C(=O)c3ccccc3)c(N3CCOCC3)c2c1`, for which the fluorescence (KMESF) was 15.

For the molecule `Cc1ccc(C(=O)NN(CCC#N)C2=NS(=O)(=O)c3ccccc32)cc1`, the fluorescence (KMESF) was 20.

Take `CCOc1ccc(S(=O)(=O)N(CC(=O)O)c2ccccc2)cc1`: the fluorescence (KMESF) is 264 (active).

For `Cc1ccc2[nH]c(C(=O)O)c(NC(=O)c3ccccc3[N+](=O)[O-])c2c1`, the fluorescence (KMESF) is 10.
